Screens as filed in PubChem.
The list is not random: actives were taken first. Their share in the collection is about 7.6%.
KCNH2 3.1 block = KCNH2 3.1 (human) potassium channel inhibition. U2OS KCNH2 3.1, thallium flux FluxOr; hits give low values. hit rate 0.95% among 340,000. activity change, % (tested at about 1.8 µM);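 active = maximum activity change below -70%; inconclusive = maximum activity change from -70% to -50%; inactive = maximum activity change above -50%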;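 note: thallium influx rate constant from kinetic fluorescence after stimulation buffer; % is set by controls: 0 for no effect and ±100 for the full control effect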
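Kinetic fluorescence (2 min after stimulation buffer) measures Tl+ influx through KCNH2 3.1 expressed by viral transduction in U2OS cells; the rate constant is normalized against DMSO controls serving as positive and negative references.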
KCNH2 WT inh = inhibitors of human wildtype KCNH2 potassium channel; activity change, % at 1.84 µM; hit rate 0.37% among 340,000; Q12809; U2OS, BacMam KCNH2, thallium flux FluxOr; hits give low values;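 active = maximum activity change below -70%; inconclusive = maximum activity change between -70% and -50%; inactive = maximum activity change above -50%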; note: % is set by controls: 0 for no effect and ±100 for the full control effect
Target sequence (Q12809 whole entry, looked up): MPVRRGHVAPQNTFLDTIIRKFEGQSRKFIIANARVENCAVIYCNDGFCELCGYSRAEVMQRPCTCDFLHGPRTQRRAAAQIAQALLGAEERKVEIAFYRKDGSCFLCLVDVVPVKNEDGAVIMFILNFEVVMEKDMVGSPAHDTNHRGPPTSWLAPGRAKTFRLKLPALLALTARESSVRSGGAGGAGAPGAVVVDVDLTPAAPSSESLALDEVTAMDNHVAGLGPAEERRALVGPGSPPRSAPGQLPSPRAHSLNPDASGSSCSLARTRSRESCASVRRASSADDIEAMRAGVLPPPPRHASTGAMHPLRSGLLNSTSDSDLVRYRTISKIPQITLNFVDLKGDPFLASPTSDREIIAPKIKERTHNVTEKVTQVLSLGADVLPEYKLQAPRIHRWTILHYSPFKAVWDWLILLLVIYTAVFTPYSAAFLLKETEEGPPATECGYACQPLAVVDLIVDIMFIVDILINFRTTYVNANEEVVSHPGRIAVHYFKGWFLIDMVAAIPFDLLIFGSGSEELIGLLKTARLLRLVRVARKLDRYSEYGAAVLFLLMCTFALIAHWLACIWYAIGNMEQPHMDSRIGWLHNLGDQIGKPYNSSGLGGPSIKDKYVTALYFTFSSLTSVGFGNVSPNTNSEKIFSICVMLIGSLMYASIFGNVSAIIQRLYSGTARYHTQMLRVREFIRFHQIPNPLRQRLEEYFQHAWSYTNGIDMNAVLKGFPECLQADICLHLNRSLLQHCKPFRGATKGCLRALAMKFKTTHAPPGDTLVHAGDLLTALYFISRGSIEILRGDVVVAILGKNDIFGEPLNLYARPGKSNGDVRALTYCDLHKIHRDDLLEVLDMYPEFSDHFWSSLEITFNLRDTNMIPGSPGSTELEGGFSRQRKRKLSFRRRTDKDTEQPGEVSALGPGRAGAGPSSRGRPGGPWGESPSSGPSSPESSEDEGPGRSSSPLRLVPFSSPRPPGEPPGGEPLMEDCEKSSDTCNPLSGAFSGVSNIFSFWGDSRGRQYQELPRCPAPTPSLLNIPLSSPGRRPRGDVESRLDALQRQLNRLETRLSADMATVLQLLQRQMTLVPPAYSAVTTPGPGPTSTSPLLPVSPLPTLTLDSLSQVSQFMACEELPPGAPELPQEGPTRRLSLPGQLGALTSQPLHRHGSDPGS
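U2OS cells transduced with wild-type KCNH2 virus are loaded with FluxOr dye for 45 min, and thallium flux is measured in kinetic reads before and after stimulation buffer. Rate constants are normalized to DMSO controls.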
KB-3-1 tox = kills parental KB-3-1 adenocarcinoma cells; KB-3-1 viability, CellTiter-Glo ATP luminescence, 72 h; Potency, µM (titrated, usually from 46.1 µM), usual class: cytotoxic; hit rate 1.4% among 400,000; note: potency is the fitted concentration of half-maximal effect; % is set by controls: 0 for no effect and ±100 for the full control effect; nearly all actives have a fitted effect of over 60% in size
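Cells are dispensed, compounds pinned in, plates held at 37 °C for 72 h, then CellTiter-Glo is added and luminescence read after 10 minutes. Cell line: parental KB-3-1 in phenol-red-free DMEM, 10% FBS.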
MCF10A rerep = DNA re-replication induction in MCF 10a cells; MCF 10A DNA re-replication, Hoechst nuclear intensity, 48 h; Potency, µM (top dose mostly 46.1 µM), for inactives: at the top dose activity, positive = re-replication, actives largely listed as activators; hit rate 2.9% among 350,000; note: potency is the fitted concentration of half-maximal effect; % of control where 0% means no effect; nearly all actives have a fitted effect of over 50% in size
KB-V1 cytotox = kills drug-selected multidrug resistant KB-V1 cells. hit rate 3.4% among 400,000. AID 1347076. KB-V1 MDR cells viability, CellTiter-Glo, 72 h. Potency, µM (series often up to 46.1 µM), actives largely listed as cytotoxic; note: potency is the fitted concentration of half-maximal effect; % is set by controls: 0 for no effect and ±100 for the full control effect; nearly all actives have a fitted effect of over 60% in size
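In this primary screen, KB-V1 cells overexpressing P-gp are incubated with library compounds (lowest to highest concentration) for 72 h at 37 degrees C before a luminescent ATP viability read.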
SW480 rerep = inducers of DNA re-replication in SW480 colon cancer cells; AID 624297; SW480 DNA re-replication, Hoechst DNA content imaging, 48 h; hit rate 1.8% among 340,000; Potency, µM (doses to about 46.1 µM), for the others: at the highest dose re-replication activation, usual class: activators; note: potency is the fitted concentration of half-maximal effect; % of control where 0% means no effect; nearly all actives have a fitted effect of over 55% in size
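Hoechst fluorescence of nuclei (405 nm excitation, 500-530 nm emission) measured by plate-scanning imager after 48 hr compound exposure at 37 C; re-replication scored as increased number of nuclei with elevated intensity.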
The depositor's hits bear a star; i = inactive; ? = inconclusive; · = not tested or not shown. Unless noted, calls come from the whole dose curve; as a rule, active = well fitted curve in the direction sought with a large enough effect; inconclusive = small, poorly fitted or top-dose-only effect, or another doubt; inactive = no such curve, though single readings can be large; an effect the other way counts as inactive or inconclusive.

SMILES	KCNH2 3.1 block	KCNH2 WT inh	KB-3-1 tox	MCF10A rerep	KB-V1 cytotox	SW480 rerep
COc1ccccc1C(C)NC(=O)CCC(=O)N1CCN(S(=O)(=O)c2ccc(Cl)cc2)CC1 (centres undefined)	15.7	0.5	?	3.9%	18.4µM*	8.2%
CCOC(=O)c1c(NC(=O)COc2ncnc3sccc23)sc2c1CCC2	1.3	-11.7	i	25.3%	3.26µM*	-1.5%
C=C[C@@H]1c2cc(C)ccc2N(S(=O)(=O)c2ccc(C)cc2)[C@H](c2ccccc2)C1(C#N)S(=O)(=O)c1ccccc1 (some centres undefined)	6.5	-4.8	i	?	i	4.0%
CCOC(=O)N1CCN(C(=O)CSCC(=O)Nc2nc(-c3ccccc3)cs2)CC1	-5.6	-11.3	i	7.3%	16.4µM*	-2.5%
COc1ccc2[nH]c(=O)c(CN(C(=O)NC3CCCCC3)C3CCCC3)cc2c1	-19.9	25.3	i	?	14.6µM*	-5.5%
N#CCCn1cc(/C=N/O)c(-c2ccc(-c3ccccc3)cc2)n1	7.6	-6.5	?	13µM*	i	?
COc1ccc(OCCn2c(C3CC(=O)N(c4ccc(F)cc4)C3)nc3ccccc32)cc1 (centres undefined)	·	·	i	·	i	·
C/C(=N\O)c1noc(C)c1C(=O)Nc1nccs1	4.8	-2.5	i	5.5%	i	-5.8%
CCc1c(C)c2ccc(OCC(=O)N(C)C)c(C)c2oc1=O	-1.0	-1.8	i	4.2%	10.3µM*	-10.5%
Cc1ccc(OCCCn2ccnc2)c(Br)c1	-8.1	22.7	i	2.8%	?	9.7%
O=C1C=C(c2cccc3c2oc2ccccc23)C[C@@H](c2ccc(F)cc2)C1	6.1	1.3	i	-0.2%	i	18.0%
C=CCSc1nc2ccccc2n1C(=O)/C=C/c1ccc(OC)c(OC)c1	15.8	4.1	?	4.11µM*	i	?
CCOc1cccc2sc(N(CCN(C)C)C(=O)CCS(=O)(=O)c3ccccc3)nc12	19.8	11.9	i	-3.0%	i	-2.9%
Cn1c2ccccc2c2cc([N+](=O)[O-])ccc21	0.3	0.7	i	3.0%	?	-6.5%
COc1ccccc1NC(=O)CN1CCN(CC(=O)Nc2ccc(F)cc2F)CC1	-86.4*	-10.0	i	6.6%	i	-2.5%
CCN(CC)S(=O)(=O)c1ccc2c(c1)N(CC(=O)NCCN1CCOCC1)C(=O)CO2	7.1	26.9	i	-1.7%	i	-4.1%
COc1ccc(C(=O)NC(=S)Nc2ccccc2N2CCOCC2)cc1Br	2.9	0.8	i	?	16.4µM*	-1.4%
COc1ccccc1CNc1nc2cc(-c3ccsc3)sc2c(=O)n1C	·	·	?	·	20.6µM*	·
O=C(NC(NC(=O)c1ccccc1)c1ccccc1)c1ccccc1	11.8	4.5	i	1.8%	?	-1.5%
Cc1cc(NS(=O)(=O)c2ccc(NC(=O)COc3ccccc3Br)cc2)no1	·	·	i	·	i	·
COc1ccc(N2CCN(CCCn3c(=S)[nH]c4ncccc4c3=O)CC2)cc1	-9.7	-10.2	6.51µM*	7.0%	i	1.3%
Cc1nc(NCC2CCCO2)c2nnn(Cc3c(F)cccc3Cl)c2n1 (centres undefined)	-13.3	-22.9	i	-2.0%	i	-3.1%
OCCNCc1cc(Br)ccc1OCc1ccc(F)cc1	-5.7	82.1	i	0.3%	i	-13.0%
O=C(CCc1ccc(S(=O)(=O)N2CCOCC2)cc1)Nc1ccc(F)c(F)c1F	4.2	-2.1	i	12.4%	i	-2.3%
Cc1[nH][nH]c(=O)c1C(c1c(C)[nH][nH]c1=O)c1cn(Cc2cccc3ccccc23)c2ccccc12	-1.4	-5.0	?	?	20.6µM*	?
SMILES	KCNH2 3.1 block	KCNH2 WT inh	KB-3-1 tox	MCF10A rerep	KB-V1 cytotox	SW480 rerep
CCN(CC)CCN1C(=O)c2ccccc2NC1c1ccc(OC)c(COc2ccc(NC(C)=O)cc2)c1 (centres undefined)	·	·	i	·	?	·
C=CC[C@@H](Cc1ccc(F)cc1)C(=O)OC[C@@H]1CCCN1C(=O)[C@H](CC=C)CC(=O)N(CCO)Cc1ccccc1	-14.0	-8.2	?	0.7%	20.6µM*	0.8%
CCCOc1ccc2oc(=O)c3c(c2c1)CCCN3C(=O)CN1CCN(c2ncccn2)CC1	1.6	0.3	i	4.6%	i	3.7%
Cc1ccc(NC(=O)CN2C(=O)C(C)Oc3ccccc32)nc1 (centres undefined)	·	4.9	i	2.3%	14.6µM*	-4.1%
N#C/C(=C\c1cn(Cc2ccc(F)cc2)c2ccccc12)C(=O)NCc1ccco1	-7.3	13.9	i	-1.5%	i	?
Nc1ccc(S(=O)(=O)NCC(=O)OCCOc2ccccc2)cc1[N+](=O)[O-]	-12.5	0.2	i	14.6µM*	i	-66.7%
Cc1ccc2oc(C(=O)NC3CCS(=O)(=O)C3)cc(=O)c2c1 (centres undefined)	12.8	20.6	i	1.1%	?	20.6µM*
CCCCCCCNC(=O)C1(CC2CC(c3cccc(Br)c3)=NO2)CCN(C(=O)C2(C)CC2)CC1 (centres undefined)	-16.4	3.8	?	?	?	3.6%
CN(C)CCNC(=O)Cn1ccc2cc(S(=O)(=O)N3CCCCC3)ccc21	7.3	3.7	i	12.3%	i	-5.3%
CCOC(=O)C1C(=O)C(C(C)=O)C(=O)CC1CC(C)SCC (centres undefined)	-3.7	2.7	i	-5.7%	20.6µM*	-13.4%
c1ccc2c(c1)oc1c(N3CCOCC3)ncnc12	9.8	3.6	i	13.9%	i	-3.0%
CCCNC(=O)c1ccc2c(c1)nc(C)n2-c1cccc(C)c1	4.3	1.2	i	5.3%	i	15.5%
C(=Nc1ccc2ccccc2n1)c1ccccn1	·	·	i	·	i	·
O=C(CC1(O)C(=O)N(Cc2cccc3ccccc23)c2ccccc21)c1cccnc1 (centres undefined)	-7.4	-9.7	20.6µM*	?	20.6µM*	?
COc1ccccc1/C=C/C=N/Nc1cccc(C(=O)O)c1	-2.9	-2.2	i	20.6µM*	i	7.2%
COCCn1c(C)cc(C(=O)CSc2nncn2-c2ccccc2)c1C	-5.0	-0.4	i	0.7%	10.3µM*	0.4%
Cc1cc(Nc2ccc3c(c2)OCCO3)c2cc(Cl)ccc2n1	5.7	0.5	i	10.0%	14.6µM*	2.1%
CCn1c(SCC(=O)NC2=NCCS2)nnc1C(C)NC(=O)c1ccc(Cl)cc1 (centres undefined)	-5.5	-0.9	i	6.3%	?	-2.6%
